High-throughput results deposited in PubChem BioAssay by National Center for Advancing Translational Sciences (NCATS).
Abeta rescue: compounds reversing amyloid beta toxicity in yeast | AID 1347071 | yeast expressing A-beta42, growth rescue, OD600, 48 h; response scale: 0% DMSO, 100% iron-clioquinol control | hit rate 0.063% among 410,000 | Potency, µM (titrated, usually from 46.1 µM), hits mostly activators; note: nearly all actives have a fitted effect of over 55% in size
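Growth rescue measured by 600 nm absorbance after 48 h yeast culture at 30 C with compound. Values normalized between DMSO and an equimolar ferric chloride plus clioquinol control.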
pAkt inh: inhibitors of Akt phosphorylation; Neuro2A IGF-stimulated pAkt S473 HTRF, 20 min; active compounds read low; AID 651550; hit rate 0.32% among 360,000; activity change, % for hits at 50 µM; in the data active = activity change below about -80%; inconclusive = mostly about -51% to -80%
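Neuro2A cells in DMEM with 0.5% FBS, overnight at 37 deg C, given compound at single 50 µM final, then IGF (6 nM final) for 20 min at 37 deg C. Lysed; phospho-Akt Ser473 by HTRF after 24 h, 665/615 ratio.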
TDP43 rescue: inhibitors of TDP-43 toxicity in yeast | hit rate 1.8% among 410,000 | TDP-43 expressing yeast growth rescue, BacTiter-Glo, 24 h | Potency, µM (series often up to 46.1 µM), most hits filed as activators; note: nearly all actives have a fitted effect of over 50% in size
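In this qHTS, compounds that restore growth of yeast expressing TDP-43 appear as activators. Cells (OD600=0.02, galactose medium, raffinose-pregrown) are incubated with compound 24 hr at 30 deg C and growth is quantified by BacTiter-Glo.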
aSyn rescue: rescues yeast growth from alpha-synuclein toxicity | Yeast expressing alpha-synuclein, growth rescue, BacTiter-Glo, 24 h | Potency, µM (highest dose often 46.1 µM), usual class: activators | hit rate 0.14% among 370,000; note: nearly all actives have a fitted effect of over 65% in size
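Rescue of yeast growth: cells expressing toxic alpha-synuclein, induced in galactose at OD600 0.02, incubated with compound 24 h at 30 C. ATP luminescence quantified growth; inhibitors of toxicity appear as activators.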
FUS yeast rescue: suppressors of FUS proteinopathy in yeast | S. cerevisiae FUS-expressing, growth rescue, OD600, 24 h | Potency, µM (top dose mostly 76.6 µM), usual class: activators | hit rate 0.24% among 390,000; note: nearly all actives have a fitted effect of over 55% in size
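Read-out: OD at 600 nm after 24hr at 30C, reporting rescue of FUS-induced yeast toxicity. Cells at OD 0.005 in galactose (2%) minimal medium; compounds tested in a dilution series; CP55940 titration from 92uM final as control.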
Of the large screens only hits and unclear results are named; the others gave an inactive call. This is a sample that favours compounds with a hit; in the whole collection about 2.3% have one here. Unless noted, calls come from the whole dose curve; as a rule, active = well fitted curve in the direction sought with a large enough effect; inconclusive = small, poorly fitted or top-dose-only effect, or another doubt; inactive = no such curve, though single readings can be large; an effect the other way counts as inactive or inconclusive.

Cc1cc(C)nc(N(C#N)Cc2ccc(Cl)cc2)n1	none
COc1ccc(C(=O)Nc2cccc(-c3cn4ccsc4n3)c2)cc1OC	none (no result: pAkt inh, aSyn rescue)
CC(=O)NC(c1ccccc1)c1nc(-c2ccc(C)c(C)c2)cs1 (centres undefined)	TDP43 rescue 20µM
O=C(NCc1ccc(Cl)cc1)c1cnccn1	none
CCn1c(C(=O)N2CCC(C(=O)NCCc3ccc(OC)cc3OC)CC2)cc2sccc21	none (no result: pAkt inh, aSyn rescue)
COc1ccc(NC(=O)C(Cc2ccccc2)NS(=O)(=O)c2ccc(Br)s2)cc1OC (centres undefined)	none (no result: pAkt inh, aSyn rescue)
C#CCSc1nc(C)cc(C(=O)OCC)c1C#N	TDP43 rescue 14µM
COc1ccc(C)cc1NC(=O)C(Sc1nnc2ccccn12)c1ccccc1 (centres undefined)	none (no result: FUS yeast rescue)
O=C(CCC(=O)N1CC2CCCN2c2ccccc21)NCc1ccccc1 (centres undefined)	none (no result: pAkt inh, aSyn rescue)
FC(F)(F)c1ccc(-c2nnc(-c3cccnc3)o2)cc1	TDP43 rescue 12.6µM
Cc1cc(C)cc(NC(=O)CSc2c(C(C)C)cnc3c2c(=O)n(C)c(=O)n3C)c1	TDP43 rescue inconclusive (no result: pAkt inh, aSyn rescue)
COc1cccc(NC(=O)c2ccccc2OCC(=O)Nc2ccc(Br)cc2)c1	none (no result: Abeta rescue, pAkt inh, TDP43 rescue, FUS yeast rescue)
COc1cc(C(=O)OCC(=O)Nc2ccc3c(c2)OC(F)(F)O3)ccc1OCc1c(C)noc1C	TDP43 rescue 35.5µM
CCOc1ccc(NC(=O)C2=C(C)C(=O)OC23CCC(C)CC3)cc1 (centres undefined)	Abeta rescue inconclusive, TDP43 rescue 20µM
O=[N+]([O-])c1ccc(N/N=C2\CC3CC=CC23)cc1 (centres undefined)	none
COC(=O)CN(c1c(C)cccc1C)S(C)(=O)=O	none
Cc1ccccc1C(=O)Nc1ccc2nc(Nc3cccc(C(F)(F)F)c3)cc(C)c2c1	TDP43 rescue 18µM (no result: pAkt inh, aSyn rescue)
C=CCNc1nc(-c2ccc(Cl)cc2)cs1	TDP43 rescue 11µM
Cc1ccc(CSc2ncnc3c2cnn3Cc2ccccc2)cc1C	TDP43 rescue 1µM
COc1cc(C2C(C#N)=C(N)Oc3cc(C)n(CCc4ccccc4)c(=O)c32)cc2c1OCO2 (centres undefined)	pAkt inh -87.9%
O=C(COC(=O)c1ccccc1Br)NCCc1ccc(F)cc1	TDP43 rescue 20µM (no result: FUS yeast rescue)
CCc1cc2c(N3CCN(c4ccccc4)CC3)ncnc2s1	TDP43 rescue 12.6µM
CCOC(=O)/C(C#N)=C\c1cn(C)c2ccccc12	none
c1ccc2c(c1)oc1c(NCCCn3ccnc3)ncnc12	none
O=C(NC(=S)NCc1ccccc1)c1ccc2c(c1)OCO2	TDP43 rescue 25µM (no result: FUS yeast rescue)
Cc1cccc(Cn2cc(C(=O)c3ccccc3)c(=O)c3cc4c(cc32)OCO4)c1	TDP43 rescue 35µM (no result: pAkt inh, aSyn rescue)
O=C(NCC1CCCO1)c1cc2ccccc2[nH]1 (centres undefined)	none
CC1C=CC(C)C(C(=O)O)C1C(=O)O (centres undefined)	none
O=C(COc1cccc2ccccc12)N1CCN(c2ccccc2)CC1	aSyn rescue inconclusive
O=C1CC(=Nc2ccccc2)NN1c1ccccc1	Abeta rescue inconclusive, TDP43 rescue 15.8µM, FUS yeast rescue 12.6µM
O=C(O)c1cccnc1C(=O)N1CCc2c([nH]c3ccccc23)C1C(F)(F)F (centres undefined)	none
COc1ccc(OC(F)(F)F)cc1CC1(C)C(=O)Nc2ccc(S(=O)(=O)NC3CCCCC3)cc21 (centres undefined)	FUS yeast rescue 32µM
O=C(CSc1nnc(-c2ccc(F)cc2)o1)N1CCCc2ccccc21	TDP43 rescue 20µM (no result: pAkt inh, aSyn rescue)
CCOC(=O)c1c(C)oc2nc(C)nc(NCc3cccc(OC)c3)c12	none (no result: pAkt inh, aSyn rescue)
Cc1ccc(C(=O)O/N=C/c2c(Cl)n(C)c3ccccc23)cc1	pAkt inh -105%
COc1ccc(C(CC(=O)Nc2ccc(C)cn2)N2Cc3ccccc3C2=O)cc1OC (centres undefined)	none (no result: pAkt inh)
O=S(=O)(Nc1cccc2c1CCCC2)c1cccc(C(F)(F)F)c1	Abeta rescue inconclusive, TDP43 rescue 25µM, aSyn rescue inconclusive
Cc1ccnc(Nc2nc(-c3ccc(F)cc3)cs2)c1	TDP43 rescue 7.9µM
C=CCC[C@@H](Cc1ccc(F)cc1)C(=O)OC[C@@H]1CCCN1C(=O)[C@@H](CC=C)CC(=O)N(CCO)Cc1ccccc1	FUS yeast rescue 20µM
COc1ccc2[nH]c3c(c2c1)CCN1C(=O)C(CC(=O)NCC24CC5CC(CC(C5)C2)C4)C[C@H](C(=O)N(C(C)C)C(C)C)[C@@]31C (some centres undefined)	TDP43 rescue 11.2µM, FUS yeast rescue inconclusive
COC(=O)c1ccc(Cn2nnc3sc4c(c3c2=O)CCC(C)C4)cc1 (centres undefined)	none (no result: pAkt inh, aSyn rescue)
COC(=O)[C@]12C[C@H](CC(=O)NCc3ccc(C)o3)C(=O)N(Cc3cccc4ccccc34)C1=C[C@H](C1CCCC1)O[C@@H]2C	FUS yeast rescue 28µM (no result: Abeta rescue, pAkt inh, TDP43 rescue, aSyn rescue)
O=C(Nc1ccccc1)C1=C[C@H](c2coc3ccccc3c2=O)C[C@H](OCc2ccc(CO)cc2)O1	TDP43 rescue 20µM, FUS yeast rescue inconclusive
